The values below come from PubChem BioAssay (Tox21).

Records with an inconclusive call do not appear. A call without a number means that no potency is given here. Activity calls are given as the source filed them. The call rests on the fitted dose curve.

A short description of one experiment: G protein-coupled receptor (GPCR) small molecule agonists, calcium flux assay: HEK293 wild type cell line counter screen (AID 1920065). The conditions noted are these: HEK293 WT calcium flux, fluorescence, agonist mode; series mostly up to 57.6 µM. An outline of the steps: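 Seed cells, incubate 18 h (37 C, 5% CO2); add calcium dye, 1 h at 37 C; pin-transfer compounds, ATP control or DMSO; read fluorescence 480/540 nm each second for 3 min.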
For orientation: Calcium assays in cells follow changes in intracellular calcium, usually with a dye or a luminescent sensor.
Consider `Oc1ccc(C(c2ccc(O)cc2)(C(F)(F)F)C(F)(F)F)cc1`, for which the Potency result is “inactive”.

Consider `O=C(Nc1ccc(Br)cc1)c1cc(Br)cc(Br)c1O`, for which the Potency result is “inactive”.

For the compound `c1ccc2c(c1)CCCC2`, the Potency result was “inactive”.

Take `CC(=[OH+])/C=C(/C)[O-].CC(=[OH+])/C=C(\C)[O-].CC(=[OH+])/C=C(\C)[O-].[Al]`: the Potency result is “inactive”.

On to `CCCCCCI`, for which the Potency entry was “inactive”.

`Oc1ccccc1Cl`: the Potency entry is “inactive”.

Consider `Oc1cc(Cl)ccc1Cl`, for which the Potency entry is “inactive”.

Consider `CC(C)(C)C(=O)Cl`, for which the Potency result was “inactive”.

`NNC(=S)NN`: the Potency entry is “inactive”.

`O=[N+]([O-])c1ccc([As](=O)(O)O)cc1`: the Potency entry is “inactive”.

Regarding `O=C(O)C(F)(F)C(F)(F)C(F)(F)C(F)(F)C(F)(F)C(F)(F)C(F)(F)C(F)(F)F`, the Potency entry was “inactive”.

Consider `C=CC1CC=CCC1` (centres undefined), for which the Potency result was “inactive”.

`ClC1C(Cl)C(Cl)C(Cl)C(Cl)C1Cl` (centres undefined): the Potency entry was “inactive”.

In the case of `Cc1cccc([N+](=O)[O-])c1`, the Potency entry is “inactive”.

`NC(=O)CF`: the Potency result is “inactive”.

For `O=C(O)C1C2CCC(O2)C1C(=O)O` (centres undefined), the Potency result was “inactive”.

Regarding `COC(=O)c1ccccc1C(=O)OC`, the Potency result was “inactive”.

As for `Cc1ccccc1O`, the Potency result was “inactive”.

Consider `CCC12COCN1COC2`, for which the Potency result was “inactive”.

With `C[Si](Cn1cncn1)(c1ccc(F)cc1)c1ccc(F)cc1`, the Potency result is “inactive”.

Turning to `Cc1ccccc1CCl`, the Potency entry was “inactive”.

On to `N#Cc1cc([N+](=O)[O-])ccc1N`, for which the Potency result was “inactive”.

As for `O=Cc1ccc(Cl)cc1Cl`, the Potency result is “inactive”.

For `CCOC(=O)CC(SP(=S)(OC)OC)C(=O)OCC` (centres undefined), the Potency entry is “inactive”.

Take `NCC(O)c1ccc(O)cc1` (centres undefined): the Potency result was “inactive”.

As for `COc1ccc2c(c1OC)C(=O)O[C@@H]2[C@H]1c2cc3c(cc2CCN1C)OCO3`, the Potency result is “inactive”.

For `CC(C)(c1ccc(OCC2CO2)cc1)c1ccc(OCC2CO2)cc1` (centres undefined), the Potency result is “inactive”.

Consider `C=CCCl`, for which the Potency entry is “inactive”.

Consider `C/C(=N\NC(=O)Nc1cc(F)cc(F)c1)c1ncccc1C(=O)O`, for which the Potency result is “inactive”.

In the case of `C=CCOC(N)=O`, the Potency entry was “inactive”.

Turning to `COC(=O)NC(=S)Nc1ccccc1NC(=S)NC(=O)OC`, the Potency entry was “inactive”.

For `Cc1ccc2c(c1N)C(=O)c1ccccc1C2=O`, the Potency entry is “inactive”.

Take `COP(=O)(OC)C(O)C(Cl)(Cl)Cl` (centres undefined): the Potency result was “inactive”.

For `CN(C)N`, the Potency result was “inactive”.

As to `O=C(O)C(Br)Br`, the Potency entry is “inactive”.

With `c1ccc(P(c2ccccc2)c2ccccc2)cc1`, the Potency result was “inactive”.

`CN(C)CCC#N`: the Potency entry was “inactive”.

As for `c1ccc2c(c1)sc1ccccc12`, the Potency result is “inactive”.

Consider `CCBr`, for which the Potency entry was “inactive”.

A further experiment can be described thus: p53 small molecule agonists, cell-based qHTS assay with human liver microsomes (AID 1963577). Further: potency means the concentration at half of the fitted maximal effect. The conditions noted are these: HCT-116 p53RE-bla with human liver microsomes, ratio, 16 h; series mostly up to 66 µM. The procedure, abridged:
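Compounds act here after metabolic activation: human liver microsomes and NADPH, both at 0.5 mg/mL final, were co-added to p53RE-bla cells. Incubation ran 16 h at 37 C, followed by LiveBLAzer detection.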
Regarding `Oc1ccc(C(c2ccc(O)cc2)(C(F)(F)F)C(F)(F)F)cc1`, the Potency entry was “inactive”.

For the compound `O=C(Nc1ccc(Br)cc1)c1cc(Br)cc(Br)c1O`, the Potency result is “inactive”.

As for `c1ccc2c(c1)CCCC2`, the Potency result is “inactive”.

Turning to `CC(=[OH+])/C=C(/C)[O-].CC(=[OH+])/C=C(\C)[O-].CC(=[OH+])/C=C(\C)[O-].[Al]`, the Potency entry is “inactive”.

With `CCCCCCI`, the Potency result was “inactive”.

Regarding `Oc1ccccc1Cl`, the Potency result was “inactive”.

For `Oc1cc(Cl)ccc1Cl`, the Potency entry was “inactive”.

As to `CC(C)(C)C(=O)Cl`, the Potency result is “inactive”.

Regarding `NNC(=S)NN`, the Potency entry is “inactive”.

As for `O=[N+]([O-])c1ccc([As](=O)(O)O)cc1`, the Potency result is “inactive”.

As to `O=C(O)C(F)(F)C(F)(F)C(F)(F)C(F)(F)C(F)(F)C(F)(F)C(F)(F)C(F)(F)F`, the Potency result is “inactive”.

Turning to `C=CC1CC=CCC1` (centres undefined), the Potency entry was “inactive”.

Take `ClC1C(Cl)C(Cl)C(Cl)C(Cl)C1Cl` (centres undefined): the Potency entry is “inactive”.

Regarding `Cc1cccc([N+](=O)[O-])c1`, the Potency entry was “inactive”.

`NC(=O)CF`: the Potency entry was “inactive”.

On to `O=C(O)C1C2CCC(O2)C1C(=O)O` (centres undefined), for which the Potency result is “inactive”.

Turning to `COC(=O)c1ccccc1C(=O)OC`, the Potency result was “inactive”.

As to `Cc1ccccc1O`, the Potency result is “inactive”.

In the case of `CCC12COCN1COC2`, the Potency entry was “inactive”.

As for `C[Si](Cn1cncn1)(c1ccc(F)cc1)c1ccc(F)cc1`, the Potency result is “inactive”.

For the compound `Cc1ccccc1CCl`, the Potency result is “inactive”.

For the compound `N#Cc1cc([N+](=O)[O-])ccc1N`, the Potency entry is “inactive”.

Regarding `O=Cc1ccc(Cl)cc1Cl`, the Potency result is “inactive”.

As to `CCOC(=O)CC(SP(=S)(OC)OC)C(=O)OCC` (centres undefined), the Potency entry was “inactive”.

For `NCC(O)c1ccc(O)cc1` (centres undefined), the Potency entry was “inactive”.

Consider `COc1ccc2c(c1OC)C(=O)O[C@@H]2[C@H]1c2cc3c(cc2CCN1C)OCO3`, for which the Potency result was “inactive”.

For `CC(C)(c1ccc(OCC2CO2)cc1)c1ccc(OCC2CO2)cc1` (centres undefined), the Potency result was “inactive”.

With `C=CCCl`, the Potency entry was “inactive”.

Turning to `C/C(=N\NC(=O)Nc1cc(F)cc(F)c1)c1ncccc1C(=O)O`, the Potency result was “inactive”.

As to `C=CCOC(N)=O`, the Potency result is “inactive”.

With `COC(=O)NC(=S)Nc1ccccc1NC(=S)NC(=O)OC`, the Potency result is “inactive”.

`Cc1ccc2c(c1N)C(=O)c1ccccc1C2=O`: the Potency result is “inactive”.

As for `COP(=O)(OC)C(O)C(Cl)(Cl)Cl` (centres undefined), the Potency was 1.46 µM (active).

Turning to `CN(C)N`, the Potency result is “inactive”.

As for `O=C(O)C(Br)Br`, the Potency entry was “inactive”.

As to `c1ccc(P(c2ccccc2)c2ccccc2)cc1`, the Potency result was “inactive”.

Consider `CN(C)CCC#N`, for which the Potency entry is “inactive”.

With `c1ccc2c(c1)sc1ccccc12`, the Potency result was “inactive”.

For `CCBr`, the Potency entry is “inactive”.

Another experiment is described as follows: p53 small molecule agonists, cell-based qHTS assay with rat liver microsomes (AID 1963578). The conditions noted are these: HCT-116 p53RE-bla, beta-lactamase ratio, 16 h; series mostly up to 66 µM. An outline of the steps: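 Read-out is beta-lactamase reporter fluorescence (LiveBLAzer, 2 h, room temperature, dark) in p53RE-bla cells treated 16 h at 37 C with compound, rat liver microsomes and NADPH, both 0.5 mg/mL final.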
(qHTS replaces the single test concentration by a dilution series.)
Take `Oc1ccc(C(c2ccc(O)cc2)(C(F)(F)F)C(F)(F)F)cc1`: the Potency entry is “inactive”.

Take `O=C(Nc1ccc(Br)cc1)c1cc(Br)cc(Br)c1O`: the Potency entry was “inactive”.

For `CCCCCCI`, the Potency result was “inactive”.

On to `Oc1cc(Cl)ccc1Cl`, for which the Potency result is “inactive”.

Regarding `CC(C)(C)C(=O)Cl`, the Potency result is “inactive”.

Consider `NNC(=S)NN`, for which the Potency entry was “inactive”.

Take `O=C(O)C(F)(F)C(F)(F)C(F)(F)C(F)(F)C(F)(F)C(F)(F)C(F)(F)C(F)(F)F`: the Potency entry was “inactive”.

`Cc1cccc([N+](=O)[O-])c1`: the Potency result is “inactive”.

With `NC(=O)CF`, the Potency entry was “inactive”.

As for `O=C(O)C1C2CCC(O2)C1C(=O)O` (centres undefined), the Potency result is “inactive”.

In the case of `C[Si](Cn1cncn1)(c1ccc(F)cc1)c1ccc(F)cc1`, the Potency result was “inactive”.

Regarding `Cc1ccccc1CCl`, the Potency result was “inactive”.

On to `N#Cc1cc([N+](=O)[O-])ccc1N`, for which the Potency entry was “inactive”.

Take `O=Cc1ccc(Cl)cc1Cl`: the Potency result was “inactive”.

In the case of `NCC(O)c1ccc(O)cc1` (centres undefined), the Potency entry is “inactive”.

As for `CC(C)(c1ccc(OCC2CO2)cc1)c1ccc(OCC2CO2)cc1` (centres undefined), the Potency entry is “inactive”.

For the compound `C=CCCl`, the Potency result is “inactive”.

Turning to `COC(=O)NC(=S)Nc1ccccc1NC(=S)NC(=O)OC`, the Potency entry is “inactive”.

Turning to `Cc1ccc2c(c1N)C(=O)c1ccccc1C2=O`, the Potency entry is “inactive”.

Turning to `O=C(O)C(Br)Br`, the Potency entry was “inactive”.

On to `CN(C)CCC#N`, for which the Potency entry is “inactive”.
